The panel holds about 79,000 compounds, 15% with a hit somewhere; the sample as a whole holds those more often. A number with no mark means an inactive call. Calls of active or inactive are those of the source. Rule as the data show it: active = growth inhibition above about 70%; inactive = the rest.

Experiment [1] in a line: NCI Yeast Anticancer Drug Screen. Data for the rad50 strain (AID 155).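 Also: 0% = growth of vehicle-only cultures of the same strain.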 As to conditions: S. cerevisiae rad50 strain growth inhibition, hits give high values. The method in brief:
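Readout: growth inhibition relative to vehicle-treated cultures. Compound exposure was carried out in a genetically defined yeast strain deficient in DNA damage repair.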

A short description of experiment [2]: NCI Yeast Anticancer Drug Screen. Data for the mec2-1 strain (AID 157). As to conditions: S. cerevisiae mec2-1 strain, hits give high values. The method in brief: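 Vehicle-treated cultures served as reference for growth inhibition of compound-exposed mec2-1 yeast.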
Experiment [3] is described as follows: NCI Yeast Anticancer Drug Screen. Data for the sgs1 mgt1 strain (AID 161).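 Also: 0% = growth of cultures given vehicle only.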 As to conditions: S. cerevisiae sgs1 mgt1 strain, hits give high values. In short, it runs like this:
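Test agents were incubated with a DNA-repair-mutant yeast strain. Growth was then read and compared against vehicle-treated controls.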

A short description of experiment [4]: NCI Yeast Anticancer Drug Screen. Data for the cln2 rad14 strain (AID 165).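 Also: 0% = growth equal to vehicle treated cultures.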 To be noted: S. cerevisiae cln2 rad14 strain, hits give high values. In short, it runs like this: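 Each compound was tested on cln2 rad14 yeast. Inhibition of growth was calculated against vehicle-exposed controls.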
The nature of experiment [5]: NCI Yeast Anticancer Drug Screen. Data for the bub3 strain (AID 167). To be noted: S. cerevisiae bub3 mutant strain, hits give high values. The method in brief: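 Readout: yeast growth inhibition, expressed relative to vehicle-only wells. The test organism is a mutant strain from a panel with lesions in DNA repair or checkpoint genes.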
Experiment [6] is described as follows: NCI Yeast Anticancer Drug Screen. Data for the mlh1 rad18 strain (AID 175). As to conditions: S. cerevisiae mlh1 rad18 strain growth inhibition, hits give high values. The method in brief: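 Vehicle-treated cultures served as the reference for growth inhibition in a yeast strain carrying DNA damage repair alterations exposed to each compound.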
Setting [7] is: at 5.0 µM (retest, dose inferred, filed as 0.5).
Setting [8] is: at 50.0 µM (retest, dose inferred, filed as 5.0).

In the case of `OCCc1c2ccccc2cc2ccccc12`, the growth inhibition in experiment [1] (setting [7]) was -135%; in experiment [1] (setting [8]), -50%; in experiment [1] (at 50.0 µM) it was 41.5%; in experiment [2] (setting [7]), -44%; in experiment [2] (setting [8]), -41%; in experiment [2] (at 50.0 µM), 10.6%. Besides, the growth inhibition is -61% in experiment [3] (setting [7]); -36% in experiment [3] (setting [8]); 11.7% in experiment [3] (at 50.0 µM); -52% in experiment [4] (setting [7]); -48% in experiment [4] (setting [8]); 11.8% in experiment [4] (at 50.0 µM). Further, the growth inhibition was -60% in experiment [5] (setting [7]); -43% in experiment [5] (setting [8]); 3.35% in experiment [5] (at 50.0 µM); -127% in experiment [6] (setting [7]); -74% in experiment [6] (setting [8]); 59.8% in experiment [6] (at 50.0 µM).
Consider `COc1cccc(/C=C(\NC(=O)c2ccccc2)c2nc3ccccc3s2)c1`, for which the growth inhibition in experiment [1] (setting [7]) is 64%; in experiment [1] (setting [8]), 96% (active); in experiment [1] (at 50.0 µM) it was 98.3% (active); in experiment [2] (setting [7]), 18%; in experiment [2] (setting [8]), 96% (active); in experiment [2] (at 50.0 µM), 98.2% (active). Moreover, the growth inhibition was 53% in experiment [3] (setting [7]); 97% (active) in experiment [3] (setting [8]); 98.8% (active) in experiment [3] (at 50.0 µM); 13% in experiment [4] (setting [7]); 97% (active) in experiment [4] (setting [8]); 97.7% (active) in experiment [4] (at 50.0 µM). In addition, the growth inhibition in experiment [5] (setting [7]) is 29%; in experiment [5] (setting [8]), 97% (active); in experiment [5] (at 50.0 µM) it was 97.4% (active); in experiment [6] (setting [7]), 25%; in experiment [6] (setting [8]) it was 96% (active); in experiment [6] (at 50.0 µM) it was 98.3% (active).
As for `CC(NC(=O)C(NC(=O)C(NC(=O)C(F)(F)F)C(C)C)C(C)C)C(=O)Oc1c(Cl)c(Cl)c(Cl)c(Cl)c1Cl` (configuration not stated), the growth inhibition in experiment [1] (setting [7]) is 5%; in experiment [1] (setting [8]), 70% (active); in experiment [1] (at 50.0 µM) it was 59%; in experiment [2] (setting [7]), 6%; in experiment [2] (setting [8]), 62%; in experiment [2] (at 50.0 µM), 86.7% (active). In addition, the growth inhibition in experiment [3] (setting [7]) was 21%; in experiment [3] (setting [8]), 80% (active); in experiment [3] (at 50.0 µM), 82.9% (active); in experiment [4] (setting [7]) it was 10%; in experiment [4] (setting [8]) it was 68%; in experiment [4] (at 50.0 µM), 77.7% (active). Also, the growth inhibition in experiment [5] (setting [7]) was -20%; in experiment [5] (setting [8]) it was 65%; in experiment [5] (at 50.0 µM), 85.6% (active); in experiment [6] (setting [7]) it was 28%; in experiment [6] (setting [8]) it was 83% (active); in experiment [6] (at 50.0 µM) it was 78.7% (active).
In the case of `O=c1c2ccccc2sc2cccc(NCCCN3CCN(CCCNc4cccc5sc6ccccc6c(=O)c45)CC3)c12`, the growth inhibition in experiment [1] (setting [7]) is -1%; in experiment [1] (setting [8]) it was 4%; in experiment [1] (at 50.0 µM), 28.4%; in experiment [2] (setting [7]) it was -2%; in experiment [2] (setting [8]), -3%; in experiment [2] (at 50.0 µM) it was -10.7%. In addition, the growth inhibition in experiment [3] (setting [7]) is 4%; in experiment [3] (setting [8]), 13%; in experiment [3] (at 50.0 µM) it was 3.3%; in experiment [4] (setting [7]) it was -3%; in experiment [4] (setting [8]), -6%; in experiment [4] (at 50.0 µM) it was 46%. The growth inhibition in experiment [5] (setting [7]) was -2%; in experiment [5] (setting [8]), -5%; in experiment [5] (at 50.0 µM), -9.1%; in experiment [6] (setting [7]), -3%; in experiment [6] (setting [8]), -65%; in experiment [6] (at 50.0 µM) it was 0.6%.
For the molecule `Clc1nnc(Cl)s1`, the growth inhibition is 3% in experiment [1] (setting [7]); 36% in experiment [1] (setting [8]); 29.1% in experiment [1] (at 50.0 µM); 8% in experiment [2] (setting [7]); 54% in experiment [2] (setting [8]); 21.6% in experiment [2] (at 50.0 µM). Moreover, the growth inhibition was 2% in experiment [3] (setting [7]); 67% in experiment [3] (setting [8]); 19.4% in experiment [3] (at 50.0 µM); 1% in experiment [4] (setting [7]); 9% in experiment [4] (setting [8]); 25.9% in experiment [4] (at 50.0 µM). Moreover, the growth inhibition was 5% in experiment [5] (setting [7]); 72% (active) in experiment [5] (setting [8]); 23.9% in experiment [5] (at 50.0 µM); 5% in experiment [6] (setting [7]); 53% in experiment [6] (setting [8]); 18.9% in experiment [6] (at 50.0 µM).
Turning to `Clc1nssc1=Nc1nonc1-c1ccccc1`, the growth inhibition in experiment [1] (setting [7]) was 59%; in experiment [1] (setting [8]) it was 99% (active); in experiment [1] (at 50.0 µM) it was 88.7% (active); in experiment [2] (setting [7]), 64%; in experiment [2] (setting [8]) it was 100% (active); in experiment [2] (at 50.0 µM) it was 91.2% (active). The growth inhibition in experiment [3] (setting [7]) is 86% (active); in experiment [3] (setting [8]) it was 100% (active); in experiment [3] (at 50.0 µM), 79.9% (active); in experiment [4] (setting [7]) it was 68%; in experiment [4] (setting [8]), 96% (active); in experiment [4] (at 50.0 µM), 48.6%. The growth inhibition is 97% (active) in experiment [5] (setting [7]); 99% (active) in experiment [5] (setting [8]); 79.7% (active) in experiment [5] (at 50.0 µM); 49% in experiment [6] (setting [7]); 98% (active) in experiment [6] (setting [8]); 92.2% (active) in experiment [6] (at 50.0 µM).
With `CCn1nc(-c2ccccc2)c2c1N(C)c1ccccc1-n1c(-c3ccccc3)nnc1-2`, the growth inhibition is -1% in experiment [1] (setting [7]); 49% in experiment [1] (setting [8]); 98.7% (active) in experiment [1] (at 50.0 µM); -16% in experiment [2] (setting [7]); 99% (active) in experiment [2] (setting [8]); 99% (active) in experiment [2] (at 50.0 µM). For the same molecule, the growth inhibition was 3% in experiment [3] (setting [7]); 45% in experiment [3] (setting [8]); 99.2% (active) in experiment [3] (at 50.0 µM); 14% in experiment [4] (setting [7]); 98% (active) in experiment [4] (setting [8]); 99% (active) in experiment [4] (at 50.0 µM). For the same molecule, the growth inhibition in experiment [5] (setting [7]) was -11%; in experiment [5] (setting [8]), 99% (active); in experiment [5] (at 50.0 µM), 99.2% (active); in experiment [6] (setting [7]), 7%; in experiment [6] (setting [8]), 98% (active); in experiment [6] (at 50.0 µM), 99.2% (active).
As to `S=C(Nc1ccc(Cl)c(Cl)c1)SC1CCCCC1`, the growth inhibition in experiment [1] (setting [7]) was 17%; in experiment [1] (setting [8]), 96% (active); in experiment [1] (at 50.0 µM), 47.2%; in experiment [2] (setting [7]), 11%; in experiment [2] (setting [8]) it was 97% (active); in experiment [2] (at 50.0 µM) it was 64.2%. In addition, the growth inhibition in experiment [3] (setting [7]) was 11%; in experiment [3] (setting [8]), 98% (active); in experiment [3] (at 50.0 µM) it was 87.1% (active); in experiment [4] (setting [7]), -1%; in experiment [4] (setting [8]), 95% (active); in experiment [4] (at 50.0 µM), 87.5% (active). Further, the growth inhibition was 17% in experiment [5] (setting [7]); 96% (active) in experiment [5] (setting [8]); 83.3% (active) in experiment [5] (at 50.0 µM); 20% in experiment [6] (setting [7]); 96% (active) in experiment [6] (setting [8]); 90% (active) in experiment [6] (at 50.0 µM).
On to `COc1ccc(C(=O)NCCN2CCN3Cc4[nH]c5ccccc5c4CC3C2)cc1` (configuration not stated), for which the growth inhibition in experiment [1] (setting [7]) is -1%; in experiment [1] (setting [8]), 3%; in experiment [1] (at 50.0 µM), 1.65%; in experiment [2] (setting [7]), -2%; in experiment [2] (setting [8]), -5%; in experiment [2] (at 50.0 µM), 1.85%. The growth inhibition in experiment [3] (setting [7]) is -8%; in experiment [3] (setting [8]) it was 8%; in experiment [3] (at 50.0 µM), -6.4%; in experiment [4] (setting [7]) it was -5%; in experiment [4] (setting [8]), -2%; in experiment [4] (at 50.0 µM) it was -17.6%. Moreover, the growth inhibition was -5% in experiment [5] (setting [7]); 1% in experiment [5] (setting [8]); -5.05% in experiment [5] (at 50.0 µM); -11% in experiment [6] (setting [7]); -3% in experiment [6] (setting [8]); 11.7% in experiment [6] (at 50.0 µM).

(Values after PubChem BioAssay (NCI).)
